Data published in PubChem BioAssay AID624298 (National Center for Advancing Translational Sciences (NCATS), 2012).
Results filed as inconclusive are left out. Where a call stands in place of a potency, no number is given. Activity calls are given as the source filed them. Calls come from the whole dose curve; as a rule, active = well fitted activation curve with a large enough effect; inconclusive = small, poorly fitted or top-dose-only effect; inactive = no such curve, though single readings can be large or run the other way.
Potency is the fitted concentration of half-maximal effect.

Assay: Activators of T cell receptors: Hit Validation
Conditions: primary human leukocytes, cytokine release by HTRF, 48 h, TCR-stimulated with anti-CD3 beads; series mostly up to 46.1 µM
Method in brief: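 Readout is IL-2 secretion by HTRF, measured after 48 hr in which primary human leukocytes received compound together with a-CD3 beads as the only TCR stimulus.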
For O=C(c1cc(-c2ccc(F)cc2)nc2ccccc12)N1CCN(C2CCS(=O)(=O)C2)CC1 (stereo not given), the Potency was “inactive”. In the case of Cn1c(=O)c2c(ncn2CC(O)CO)n(C)c1=O (stereo not given), the Potency is reported as “inactive”. In the case of COc1ccc(N(C)S(=O)(=O)c2cccc(C(=O)N3CCN(Cc4ccc5c(c4)OCO5)CC3)c2)cc1, the Potency is reported as “inactive”. With CCOC(=O)C1CCN(C(=O)c2cccc(S(=O)(=O)N3CCc4ccccc43)c2)CC1 the Potency was “inactive”. In the case of Cc1ccc(NC(=O)CN(C)C(=O)COC(=O)c2nccnc2N)cc1, the Potency is reported as “inactive”. In the case of O=C(O)c1ccccc1-c1c2cc(I)c(=O)c(I)c-2oc2c(I)c(O)c(I)cc12, the Potency is reported as 996 nM (active). In the case of COc1ccccc1CC(=O)NNC(=O)CN(C)S(=O)(=O)c1ccc(Cl)cc1, the Potency is reported as “inactive”. For c1ccc(Sc2ccccn2)cc1, the Potency was “inactive”. With CCCCCCC[C@@H](C/C=C/CCC(=O)N(C)C/C(=C/Cl)C/C(=C\C(=O)N1CC(OC)=CC1=O)OC)OC the Potency was 996 nM (active). In the case of CCCn1c(-c2ccccc2)nc2c(=O)n(C)c(=O)[nH]c21, the Potency is reported as “inactive”. For CC1CCCN(S(=O)(=O)c2ccc(NC(=O)C3CCN(C(=O)C(C)(C)C)CC3)cc2)C1 (stereo not given), the Potency was “inactive”. In the case of CSCc1c(C(=O)OCC(=O)NC2CCCCC2)oc2ccccc12, the Potency is reported as “inactive”. With CN(C)c1ccc(C=c2c3ccccc3n3c2c2ccccc2[n+]3C)cc1 the Potency was 560 nM (active). With CCN(CC)c1ccc(S(=O)(=O)N2CCOCC2)cc1NC(=O)COC(=O)/C=C/c1ccccc1 the Potency was “inactive”. With CC(=O)c1cccc(S(=O)(=O)N2CCC(C(=O)Nc3cccc(C(=O)NC4CC4)c3)CC2)c1 the Potency was “inactive”. For O=C(NCCCNCc1ccccc1)/C(=N\O)c1ccccc1, the Potency was “inactive”. With COc1cc(C(=O)OCCCN2CCCN(CCCOC(=O)c3cc(OC)c(OC)c(OC)c3)CC2)cc(OC)c1OC the Potency was “inactive”. With CC(c1nnc(SCC(=O)c2c(N)n(C3CC3)c(=O)[nH]c2=O)n1-c1ccc(F)cc1)N(C)C (stereo not given) the Potency was “inactive”. For Cc1ncc[nH]1, the Potency was “inactive”. For CCOC(=O)C1CCCN(C(=O)c2cccc(S(=O)(=O)N3CCCC3)c2)C1 (stereo not given), the Potency was “inactive”. In the case of CN(C)CCCN1c2ccccc2Sc2ccc(Cl)cc21, the Potency is reported as “inactive”. For Cc1ccc(C(=O)NNC(=O)COC(=O)COc2ccccc2C#N)cc1, the Potency was “inactive”. For COc1ccc(CNC(=O)C[C@H]2C[C@H](C(=O)N3CCCCC3)[C@@]3(C)c4[nH]c5cc(-c6ccco6)ccc5c4CCN3C2=O)cc1OC, the Potency was “inactive”. For CN1C(=O)c2ccccc2Sc2ccc(NC(=O)N3CCOCC3)cc21, the Potency was “inactive”. With CN=c1nc(-c2ccccc2)n(-c2ccccc2)s1 the Potency was “inactive”. With COc1cccc(CNC(=O)c2ccc(Cl)c(S(=O)(=O)N3CCOCC3)c2)c1 the Potency was “inactive”. For NC(=O)c1ccccc1, the Potency was “inactive”. For CCOc1ccc(-c2nnc(-c3snc(-c4ccc(F)cc4)c3N=CN(C)C)o2)cc1, the Potency was “inactive”. In the case of Cc1nn(Cc2ccccc2)c(C)c1C(=O)N1CCN(S(=O)(=O)/C=C/c2ccccc2)CC1, the Potency is reported as “inactive”. For CC(C)N1C(=O)C(=O)N(CC(=O)N2CCc3ccccc32)C1=O, the Potency was “inactive”.
